High-throughput results: PubChem BioAssay, National Center for Advancing Translational Sciences (NCATS)
LmPK inh: LmPK (Leishmania mexicana) enzyme inhibition; Q27686; purified LmPK, Kinase-Glo ATP luminescence, 1 h; Potency, µM (highest dose often 57.5 µM), without a hit: at the top dose activity change, negative = inhibition, most hits filed as inhibitors; hit rate 0.37% among 290,000; AID 1721; note: potency is the fitted concentration of half-maximal effect; % is set by controls: 0 for no effect and ±100 for the full control effect
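Purified LmPK (0.1 nM) converted ADP (0.1 mM) to ATP with PEP (0.5 mM) in imidazole buffer pH 7.2 with KCl and MgCl2, 1 h at room temperature. ATP was read by Kinase-Glo luminescence; data normalized to uninhibited and no-enzyme controls.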
RE007 growth inh: less growth of the S. pombe RE007 Vpr strain | Potency, µM (top dose mostly 92.2 µM), inactives show top-dose activity change, negative = less growth, most hits filed as inhibitors | hit rate 0.21% among 360,000 | S. pombe RE007 Vpr strain, BacTiter-Glo ATP luminescence, 24 h; active = well fitted falling curve with a large enough effect; inconclusive = small, poorly fitted or top-dose-only effect; inactive = no such curve, though single readings can be large or run the other way; note: potency is the fitted concentration of half-maximal effect; % is set by controls: 0 for no effect and ±100 for the full control effect; nearly all actives have a fitted effect of over 50% in size
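Fission yeast RE007 carrying one integrated HIV-1 vpr copy, seeded at OD 0.01 in PMG+AL medium with 23 nL pinned compound. Grown 24 h at 30 degrees; viability read by BacTiter-Glo luminescence after 5 min.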
FBPA Giardia inh: blocks Giardia fructose-bisphosphate aldolase activity | A8B2U2 | purified Giardia FBPA | Potency, µM (series often up to 59.6 µM), for inactives: at the top dose activity, negative = inhibition, actives largely listed as inhibitors | hit rate 0.71% among 290,000 | AID 2451; note: potency is the fitted concentration of half-maximal effect; % is set by controls: 0 for no effect and ±100 for the full control effect; nearly all actives have a fitted effect of over 55% in size
Target sequence (A8B2U2 whole entry, looked up): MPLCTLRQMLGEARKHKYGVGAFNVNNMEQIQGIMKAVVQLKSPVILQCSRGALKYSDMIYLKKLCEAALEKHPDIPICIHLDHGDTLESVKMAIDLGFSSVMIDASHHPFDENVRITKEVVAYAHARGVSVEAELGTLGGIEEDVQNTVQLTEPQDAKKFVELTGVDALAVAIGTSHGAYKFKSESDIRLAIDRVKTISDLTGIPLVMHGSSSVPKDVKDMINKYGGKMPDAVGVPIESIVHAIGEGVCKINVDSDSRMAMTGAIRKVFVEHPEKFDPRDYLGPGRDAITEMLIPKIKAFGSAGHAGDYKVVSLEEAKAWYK
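Giardia FBPA (40 nM reagent) was preincubated 10 min at RT with compound (up to 57.5 uM final), then substrate plus GAPDH/TPI/NAD/arsenate coupling system with diaphorase/resazurin was added; resorufin fluorescence (525/598 nm) was read after 20 min.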
Shiga toxin inh: Shiga toxin inhibition | Vero cells, Shiga toxin protein synthesis inhibition reporter | inhibition, % at 38.7 µM | hit rate 9.2% among 290,000 | AID 2315; in the data active = inhibition mostly above about 28%, no sharp cut-off; inactive = mostly below about 43%; note: 0% is about no effect
Tb PYK inh: blocks Trypanosoma brucei pyruvate kinase; Q57TT1; TbPYK enzyme, Kinase-Glo Plus ATP luminescence, 45 min; Potency, µM (series often up to 76.8 µM), for inactives: top-dose activity, negative = inhibition, most hits filed as inhibitors; hit rate 0.12% among 410,000; AID 624173; note: potency is the fitted concentration of half-maximal effect; % is set by controls: 0 for no effect and ±100 for the full control effect; nearly all actives have a fitted effect of over 50% in size
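Luminescent Kinase-Glo Plus end-point after 45 min room-temperature reaction of T. brucei pyruvate kinase started with 130 uM ADP (final). Buffer TEA 50 mM pH 7.2 with KCl, MgCl2, BSA, Tween-20; titration-based qHTS with fitted concentration-effect curves.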
CHX counter: counter-screen for Shiga toxin inhibitors: cycloheximide protein synthesis inhibition; AID 2314; max response, %; hit rate 12% among 300,000; cell reporter, cycloheximide protein synthesis inhibition counterscreen; in the data active = max response mostly above about 13%, no sharp cut-off; inactive = mostly below about 14%; note: read at 38.3 µM for the half of the compounds with a filed dose; 0% is about no effect
An asterisk follows results filed as active; i = inactive; u = inconclusive; x = not tested or not shown; ! = not confirmed by another sample; [ ] = another dose, or the depositor's remark. This is one part of a sample in which hits are shown more often than they occur. Unless noted, calls come from the whole dose curve; as a rule, active = well fitted curve in the direction sought with a large enough effect; inconclusive = small, poorly fitted or top-dose-only effect, or another doubt; inactive = no such curve, though single readings can be large; an effect the other way counts as inactive or inconclusive.

SMILES	LmPK inh	RE007 growth inh	FBPA Giardia inh	Shiga toxin inh	Tb PYK inh	CHX counter
COc1ccc(C(=O)C2CCCN(C(=O)c3ccnn3C)C2)cc1OC (configuration not stated)	12%	-6%	-4%	-8	-5%	13
Cc1ccc(C(=O)N/N=C\c2ccccc2[N+](=O)[O-])cn1	-2%	-6%	-2%	53	-7%	23*
CC(C)NC1=C(Cl)C(=O)c2ccccc2C1=O	-8%	u	u	43	-5%	21*
Cc1ccc(C(=O)N2CCCC2(C)C(=O)NCC(C)C)cc1F (configuration not stated)	x	-3%	x	x	1%	x
COc1cc(C(=O)Nc2cc(C)ccn2)ccc1OCC(=O)N1CCOCC1	-27%	-2%	x	51*	-2%	42*
CCC1CN(C(=O)Nc2cccc3c2CCCC3)c2cc(C)ccc2O1 (configuration not stated)	x	x	x	x	-1%	x
O=C(Oc1ccccc1)N1CCC[C@@]2(CCN(c3ccncc3)C2)C1	x	x	-1%	x	3%	x
CNS(=O)(=O)c1ccc(NC(=O)Nc2cccc(F)c2)cc1	1%	-9%	-1%	86*	-3%	32*
COc1ccc(OCc2cc(C(=O)N[C@H]3CCCCNC3=O)no2)c(Cl)c1	-1%	-16%	x	58*	0%	49*
CN(CCC#N)C(=O)COC(=O)c1ccccc1C(=O)c1ccc(Cl)c([N+](=O)[O-])c1	0%	3%	-2%	-3	-2%	15
COC(=O)CNc1c(-c2ccccc2)nc2ccc(Br)cn12	-9%	-26%	-6%	50*	-2%	42*
Nc1ncnc(Nc2ccccc2Cl)n1	-4%	-2%	-1%	4	-12%	17*
[O-]/C(=C(\C(=S)Nc1ccccc1F)[n+]1ccccc1)c1ccc(-c2ccccc2)cc1	1%	-22%	-18%	94	-5%	18*
CC(C)CC(=O)OCc1cc(=O)n2nc(C3CCCCC3)sc2n1	x	x	x	x	0%	x
O=C(NC1CCCCC1)C1CC(=O)N(Cc2ccccc2)C1 (configuration not stated)	2%	-22%	5%	-3	1%	-4
CC(=O)c1ccc(NC(=O)C2(c3ccccc3)CCOCC2)cc1	-9%	-8%	2%	112*	7%	37*
O=C(Cn1c(=O)n(Cc2ccco2)c(=O)c2c3c(sc21)CCCCC3)c1ccccc1	0%	-16%	-1%	57*	-2%	12
O=C(NCc1ccc(Cl)cc1)C(=O)NCC(c1cccnc1)N1CCN(c2ccccc2)CC1 (configuration not stated)	x	x	x	x	-2%	x
NC(=O)c1ccsc1NC(=O)c1ccc2c(c1)CCCC2	u	u	-9%	59*	-16%	51*
COc1ccc2oc(-c3ccc(O)cc3)cc(=O)c2c1	x	x	0%	x	x	x
COC(=O)c1sccc1S(=O)(=O)N1CCN(c2cccc(C)c2)C(C)C1 (configuration not stated)	x	x	x	x	0%	x
COc1ccccc1OCC(=O)N(Cc1ccco1)Cc1ccccc1F	x	x	x	x	-2%	x
